Assay outcomes as filed in PubChem.
ClpP mod: qHTS Assay for Activators of ClpP; actives 1.9% (n = 340,000); Potency, µM (highest dose often 57.5 µM), inactives show at the top dose activity change, negative = active; purified B. subtilis ClpP, FRET peptide cleavage, 20 min; AID 651965, 2013; ATP-dependent Clp protease proteolytic subunit (Bacillus subtilis (strain 168)), P80244; active = well fitted falling curve with a large enough effect; inconclusive = small, poorly fitted or top-dose-only effect; inactive = no such curve, though single readings can be large or run the other way; also: potency is read from the fitted curve at half-maximal effect; the source files actives as falling curves though it sought activators and does not explain the sign; nearly all actives have a fitted effect of over 65% in size
Target sequence (P80244 whole entry, looked up): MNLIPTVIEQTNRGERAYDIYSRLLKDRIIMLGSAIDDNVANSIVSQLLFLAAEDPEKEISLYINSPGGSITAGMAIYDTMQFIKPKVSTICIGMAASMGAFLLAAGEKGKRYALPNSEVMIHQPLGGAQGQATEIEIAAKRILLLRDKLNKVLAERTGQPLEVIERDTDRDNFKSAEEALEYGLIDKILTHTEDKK
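Purified B. subtilis ClpP, 10 microg/mL final in Tris/HCl pH8 with KCl, BSA, glycerol and Tween-20, cleaved an Abz/nitrotyrosine-quenched decapeptide. Fluorescence (ex 320, em 430) was read at 0 and 20 min at room temperature. Delta was normalized to 5.8 microM ADEP and DMSO/no-enzyme controls.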
TCR act: activates T cell receptor signaling | primary human leukocytes, anti-CD3, IL-2 HTRF, 48 h | Potency, µM (highest dose often 9.22 µM), inactives show top-dose activation of IL-2 secretion, most hits filed as activators | AID 504894 | 330,000 tested, under 10 active; also: % of control where 0% means no effect
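Primary human leukocytes receive a-CD3 beads and test compound and are incubated 48 hr. Secreted IL-2 is then assayed by HTRF, measuring 665nm acceptor emission after 320nm excitation of the europium donor.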
Sfp inh: Sfp phosphopantetheinyl transferase inhibition | Biochemical Sfp PPTase activity, qHTS | Potency, µM, for the others: largest response in the series, negative = inhibition, most hits filed as inhibitors | actives 3.5% (n = 310,000);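 also: the enzyme is Sfp with the accession as filed and its product quenches rhodamine fluorescence; potency is read from the fitted curve at half-maximal effect; 0% = enzyme reaction without inhibitor and -100% = no enzyme wells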
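After 15 min at room temperature with compound, 15 nM Sfp received 5 uM rhodamine-CoA plus 12.5 uM BHQ-2-ybbR (50 mM Hepes pH 7.6, 10 mM MgCl2). Rate came from the fluorescence difference over 30 min, ex 525/em 598 nm.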
uPA generation: cell surface uPA generation inhibition | cell surface uPA generation assay, qHTS | Potency, µM (series often up to 38.3 µM), inactives show at the highest dose activity change, negative = inhibition, actives largely listed as inhibitors | actives 0.31% (n = 330,000); active = well fitted inhibition curve with a large enough effect; inconclusive = small, poorly fitted or top-dose-only effect; inactive = no such curve, though single readings can be large or run the other way; tested in mouse RAW 264.7 cells; also: potency is read from the fitted curve at half-maximal effect; % is scaled to controls: 0 for no effect and ±100 for the full control effect; nearly all actives have a fitted effect of over 55% in size
* = called active by the depositor; ? = inconclusive; . = no result given; [ ] = another dose, or the depositor's remark. Only some compounds are listed: those with a hit (about 4.2% of all), similar ones and a draw of the others. Unless noted, calls follow the shape of the dose curve; as a rule, active = well fitted curve in the direction sought with a large enough effect; inconclusive = small, poorly fitted or top-dose-only effect, or another doubt; inactive = no such curve, though single readings can be large; an effect the other way counts as inactive or inconclusive.

SMILES	ClpP mod	TCR act	Sfp inh	uPA generation
CCn1c(=O)c(=O)[nH]c2cc(C(=O)NC3CCCc4ccccc43)ccc21 (centres undefined)	32µM*	14%	8%	-13%
O=C(Nc1ccc(F)cc1)c1ccc(NC(=O)C2CCCO2)cc1 (centres undefined)	1%	-1%	25%	0%
COc1cc(Cl)c(NC2=CC(=O)C(=O)c3ccccc32)c(OC)c1	-1%	-1%	.	3.2µM*
CCCCOc1ccc(C(=O)Nc2cc(C)c(OCC(=O)N3CCOCC3)c(C)c2)cc1	0%	-2%[46.1 µM]	-1%	-5%
Nc1cc(=O)[nH]c(=S)[nH]1	0%	.	.	.
O=C1c2ccccc2NC(c2ccccn2)N1c1ccccc1F (centres undefined)	32µM*	?	18%	.
COc1cc(OC)cc(-c2cc3ccccc3c(=O)o2)c1	28µM*	-12%	.	-7%
O=C(C1CCC(=O)N(C2CC2)C1)N(CCO)Cc1ccccc1 (centres undefined)	0%	-5%	24%	0%
Cn1nnc(NC(=O)c2ccco2)n1	0%	1%	19%	3%
Clc1ccc(-c2noc3ncnc(NCCc4ccccc4)c23)cc1	1%	.	.	.
N#Cc1c(NC(=S)NC(=O)c2ccccc2)sc2c1CCN(CCc1ccccc1)C2	.	11%[46.1 µM]	56µM*	.
CCc1nnc(NC(=O)CSc2nc(-c3ccc(OC)cc3)ns2)s1	0%	-1%	5%	0%
COc1cccc(N2CCN(C(=O)CCCn3c(=O)[nH]c4ccc(Br)cc4c3=O)CC2)c1	2%	.	.	.
CC(C)OC(=O)c1c(NC(=O)c2ccco2)sc2c1CCCCC2	28µM*	0%	32µM*	-6%
CCOC(=O)c1ccc(-n2c(CCC(=O)O)ccc2-c2ccc(Br)cc2)cc1	0%	.	.	.
CCCCc1cc(=O)oc2cc(OCc3nn[nH]n3)c(Cl)cc12	28µM*	0%	6%	-6%
CCOC(=O)C1=C(C)N=C2SCCC(=O)N2C1c1ccc(OCc2ccccc2)cc1 (centres undefined)	0%	.	.	.
COc1cccc(C(=O)Oc2c(Br)cc(Br)cc2/C=N/NC(=O)c2cc(C)[nH]n2)c1	0%	6%	11%	4µM*
Cc1cc(C)n(-c2nc3cc(Cl)c(Cl)cc3nc2Nc2ccc(F)cc2C)n1	0%	.	.	.
Cn1c(=O)c(C#N)c(-c2ccc(F)cc2)c2cc(C(=O)c3cc(Cl)cc(Cl)c3O)cnc21	-5%	-3%	45µM*	-20%
Nc1nc2[nH]cc(CCc3ccc(C(=O)N[C@@H](CCC(=O)O)C(=O)O)cc3)c2c(=O)[nH]1	-12%	.	.	.
Cc1ccc(-c2cc(=O)c3ccccc3[nH]2)cc1	-16%	7%	13%	11µM*
CC1(C)CC(NC(=S)Nc2ccc(S(N)(=O)=O)cc2)CC(C)(C)N1	.	1%	-71%	-3%
O=C(CN(Cc1ccccc1Cl)C(=O)c1csnn1)NCc1ccc2c(c1)OCO2	.	-4%	14%	6%
COC(=O)CN1C(=S)N(c2ccc(Cl)cc2)C(=O)C1CC(=O)Nc1ccccc1 (centres undefined)	13µM*	-5%[46.1 µM]	8%	2%
SMILES	ClpP mod	TCR act	Sfp inh	uPA generation
COc1ccc(C2/C(=C(\O)c3ccc4c(c3)OCCO4)C(=O)C(=O)N2c2nc(C)c(C(C)=O)s2)cc1 (centres undefined)	-2%	1%	45µM*	-3%
c1ccc(Nc2cc(-c3ccoc3)ncn2)cc1	.	.	32µM*	.
O=c1c(-c2cccc(Cl)c2)nc2cncnc2n1-c1ccccc1	.	.	8%	.
CC1(C)CC(=O)C2=C(C1)OC1=C(C(=O)CC(C)(C)C1)C2c1ccc(O)cc1O	17%	-6%	7.9µM*	.
N#CC1=C(N)SC2(CCCCC2)SC1c1ccccc1 (centres undefined)	-3%	-2%	10µM*	1%
Nc1nc2ccc([N+](=O)[O-])c(N)c2s1	-3%	6%	89µM*	-11%
CCCOP(=O)(c1ccc(N(C)C)cc1)C(O)c1ccc(N(C)C)cc1 (centres undefined)	.	10%	10%	1%
Cc1cc(-c2n[nH]c(=S)n2/N=C/C(Cl)=C/c2ccccc2)n[nH]1	?	2%[46.1 µM]	50µM*	-6%
Nc1nnc(N)c2ccccc12	.	0%	5%	0%
Cc1ccc(O)c(N=Cc2cc(Cc3ccccc3)cc([N+](=O)[O-])c2O)c1	.	-9%	8.9µM*	-13%
CC(CCc1ccco1)NC(=O)Cn1ncc2c1-c1ccccc1OC2 (centres undefined)	-12%	-2%	50µM*	-7%
C=CCOC(=O)C1=C(C)NC(SCC(=O)OCC)=C(C#N)C1c1ccc(O)c(OC)c1 (centres undefined)	-3%	-9%	-16%	-13%
O=C(COc1ccc(F)cc1)OCc1cc(=O)n2nc(C3CCCCC3)sc2n1	-15%	.	.	.
O=C1NC(=S)S/C1=C/c1ccc(N2CCOCC2)o1	-1%	-3%[46.1 µM]	?	2%
Cc1sc2ncn(CC(=O)Nc3cccc(S(N)(=O)=O)c3)c(=O)c2c1-c1ccccc1	-3%	0%	3%	3%
COc1cc2oc(-c3ccc(O)cc3)cc(=O)c2c(OC)c1O	-3%	5%	?	5%
COc1cc(NC(=O)Cc2c(C(=O)O)c(C)cn2C)cc(OC)c1	-3%	.	.	.
Cc1ccc(CNc2ccc(N3CCOCC3)cc2)s1	-1%	5%	-12%	-7%
CC1CCc2sc(C(=O)N3CCN(c4ncccn4)CC3)cc2C1 (centres undefined)	-4%	0%	.	0%
CCOC(=O)CC(NC(=O)c1cc2cc(Br)cc(OC)c2oc1=O)c1ccc(OC)cc1 (centres undefined)	-2%	.	.	.
CC1(C(=O)NS(=O)(=O)c2ccc(F)cc2F)CCN1C(=O)Cc1ccc(Cl)cc1Cl (centres undefined)	0%	.	.	.
CNC(=S)NNc1nc(N2CCOCC2)nc(N2CCOCC2)n1	.	-2%	2.2µM*	3%
O=C(CCCOc1ccc(Cl)cc1Cl)N1CCc2ccccc2C1	-4%	-3%[46.1 µM]	18µM*	3%
OC(C1=C/C(=C\c2ccncc2)c2ccccc21)c1ccncc1 (centres undefined)	-1%	.	.	.
COc1ccccc1CNC(=O)c1ccc(N2CCCC2)c(NC(=O)NCc2ccc(F)cc2)c1	-7%	.	.	.
SMILES	ClpP mod	TCR act	Sfp inh	uPA generation
N#Cc1c(N2CCN(C(=O)c3ccco3)CC2)nc(-c2ccccc2)c2c1CCCC2	14µM*	-3%	45µM*	?
Cc1ccc(NC(=O)/C=C/c2ccco2)cc1S(=O)(=O)N1CCCCCC1	-3%	0%	.	0.89µM*
COc1cccc(CNc2ccc(S(N)(=O)=O)cc2)c1OCc1ccccc1F	1%	0%[46.1 µM]	-5%	-7%
Cc1ccccc1NC(NC(=O)c1cccnc1)C(Cl)(Cl)Cl (centres undefined)	13µM*	1%[46.1 µM]	-7%	-3%
Cc1ccc(NC(=O)Nc2nnc(N3CCCCC3)s2)c(C)c1	1%	.	.	.
COc1cc(NC(=O)C2C3C=CC(C3)C2C(=O)O)ccc1NC(=O)c1ccccc1 (centres undefined)	-1%	2%	89µM*	-1%
O=c1[nH]c2ccccc2cc1-c1noc(-c2cccnc2)n1	32µM*	4%	6%	.
